Laboratory results: PubChem BioAssay AID1063 (University of Pittsburgh Molecular Library Screening Center, 2008)
Among all 200,000 compounds or so, about 18,000 (9%) were called active. The entries come from a sample that favours actives as a whole. Values without a mark were called inactive. Rule as the data show it: active = inhibition above about 50%; inactive = the rest.

Test: Leishmania major promastigote growth inhibition, primary screen (AID 1063);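 also: promastigotes grown with compound for 44 hours at 28 °C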
Conditions: Leishmania major promastigotes, resazurin fluorescence viability; at 10 µM; hits give high values

| SMILES | inhibition |
| --- | --- |
| O=C1/C(=C\c2ccsc2)NC(=S)N1c1ccccc1 | -4.28% |
| COC(=O)c1ccc(COC(=O)c2cnccn2)cc1 | -1.35% |
| O=C(Cc1ccc(Cl)cc1)NCc1nc(-c2ccccc2)no1 | -1.26% |
| NNc1nc2c(Cl)cccc2s1 | 99.1% (active) |
| CCCCn1c(=S)[nH]c2ccccc2c1=O | -2.23% |
| CCOC(=O)c1ccc(NC2Nc3cc(C)nn3S2)cc1 (stereo unspecified) | 1.08% |
| O=C(O)c1ccn(COc2ccc(Br)cc2)n1 | -6.55% |
| O=C(CSc1ccc(-c2ccco2)nn1)NCc1ccc2c(c1)OCO2 | 14% |
| CC(=O)c1c(C)[nH]c(C(=O)Nc2cc(S(=O)(=O)N(C)C)ccc2C)c1C | -6.9% |
| COc1ccc(C=Nc2cccc3ncccc23)cc1 | -0.39% |
| O=C(NCc1ccncc1)NC12CC3CC(CC(C3)C1)C2 | 1.04% |
| CCCc1nnc(SCC(=O)N2C(C)CCCC2C)n1CC (stereo unspecified) | -8.2% |
| COc1cccc(/C=N\NC(=O)C2=NNC(=O)C2C)c1O (stereo unspecified) | -7.2% |
| Cn1cc(/C=C/C(=O)N2CCCC(C(=O)c3ccc(C(F)(F)F)cc3)C2)cn1 (stereo unspecified) | -7.13% |
| CCOC(=O)/C(=C\c1ccc([N+](=O)[O-])cc1)C(=O)c1cc(C(C)=O)c(Nc2ccccc2)s1 | 101% (active) |
| Cc1ccc(NC(=O)OCCNC(=O)c2ccncc2)cc1 | 0.55% |
| N=c1c2c(-c3ccccc3)c(-c3ccccc3)oc2ncn1Cc1ccco1 | 33.3% |
| Cc1[nH]c2ccccc2c1-c1ccc(Cl)nn1 | -2.46% |
| COc1ccc(/C=C/CN2CCCC(C(=O)c3cc(F)ccc3F)C2)cc1 (stereo unspecified) | 81.1% (active) |
| CCc1nnc(NC(=O)CCCSc2nc3ccccc3[nH]2)s1 | 12.7% |
| COc1cc2c(cc1OC)C(c1ccncc1)CC(=O)N2 (stereo unspecified) | -6.82% |
| Cc1c(Cl)c([N+](=O)[O-])nn1Cc1ccc(C(=O)N/N=C\c2cc(Cl)ccc2O)o1 | 100% (active) |
| Cc1[nH][nH]c(=O)c1C(c1ccc2c(c1)OCO2)c1c(C)[nH][nH]c1=O | 25.9% |
| COC(=O)C1=C(C)N(C)C(=S)NC1c1cc(OC)ccc1OC (stereo unspecified) | 3.3% |

| SMILES | inhibition |
| --- | --- |
| Cc1ccc(NC(=O)CN2CCC3(O)CCCCC3C2c2ccc3c(c2)OCO3)c(C)c1 (stereo unspecified) | 89.1% (active) |
| CCOc1ccc2nc(NC(=O)c3cc([N+](=O)[O-])ccc3N3CCOCC3)sc2c1 | 96% (active) |
| COc1ccccc1CNC(=O)CN1CCC(n2cnc3cc(F)ccc32)CC1 | 0.36% |
| COc1ccc(-n2c(C)nc3c(cnn3-c3ccccc3)c2=O)cc1 | -7.18% |
| CC(C)c1nc2sc3c(c2c(=O)n1N)CC(C)(C)OC3 | -0.56% |
| CC(C)(O)C(=O)NN(C(=O)c1ccccc1)c1cccc(Br)c1 | 3.6% |
| C=CCn1c(SCC(=O)CC(=O)OCC)nc2cc(C(=O)N3CCC(C(N)=O)CC3)ccc2c1=O | -4.29% |
| CC(C)n1c(C(O)c2ccccc2)nc2ccccc21 (stereo unspecified) | 5.37% |
| Cc1cc(C(=O)CCl)c(C)n1CC1COc2ccccc2O1 (stereo unspecified) | 101% (active) |
| COc1ccc(N2CCN(C(=O)C3CCN(S(=O)(=O)c4ccc(C)cc4)CC3)CC2)cc1 | 7.36% |
| O=C(CC(O)(C(F)(F)F)C(F)(F)F)Nc1ccc(Cl)c(Cl)c1 | 100% (active) |
| CC(C)OCCCNC(=S)N1CCC(C(=O)c2ccc3c(c2)OCCO3)CC1 | -1.34% |
| COc1cc(C(=O)NCc2ccc(-n3cccc3)cc2)cc(OC)c1OC | 23% |
| Cc1ccccc1NC(=O)NC1(C(=O)N2CCCC2)CCCCC1 | -6.94% |
| CNc1nc2c(C)cccn2c(=O)c1C=Nc1ccc(OC)cc1 | 1.72% |
| O=C(C1CCCO1)N1CCN(C(=S)NC2CC2)CC1 (stereo unspecified) | -5.96% |
| CCN(CC)S(=O)(=O)c1cc([N+](=O)[O-])ccc1N=Nc1c(O)n(C)c2ccccc12 | 65.5% (active) |
| Cc1c(Br)c([N+](=O)[O-])nn1CC(=O)N1CCN(Cc2ccccc2)CC1 | 0.53% |
| Cc1ccccc1NC(=O)Cn1c(=O)n(CC2CCCO2)c(=O)c2ccccc21 (stereo unspecified) | -7.76% |
| Cc1cc(C)nc(SCC(=O)N(C)C)n1 | -4.86% |
| S=c1nc(C23CC4CC(CC(C4)C2)C3)nc2sccn12 | -2.7% |
| Cc1cc(C)n(-c2ccc(C(=O)O)cc2[N+](=O)[O-])n1 | -1.85% |
| N/C(=N\OC(=O)CCc1ccccc1)c1cccnc1 | -5.44% |
| Cc1ccc(S(=O)(=O)N2CCOCC2)cc1C(=O)OC1CCCCC1=O (stereo unspecified) | 1.9% |

| SMILES | inhibition |
| --- | --- |
| COc1ccc(S(=O)(=O)N2CCCCCC2)cc1C(=O)OCC(=O)Nc1cc(C)on1 | 3.73% |
| S=c1ccc2ccccc2[nH]1 | -8.39% |
| CC1(C)CC(=O)C(C2c3ccccc3S(=O)(=O)c3ccccc32)C(=O)C1 | -3.12% |
| N#CCSc1nc2ccccc2c(=O)n1-c1ccccc1 | 4.35% |
| CCN(CC)CCOCCOc1ccc(Cl)c2ccccc12 | 99.7% (active) |
| CCOC(=O)/C(=N\Nc1ccccc1Cl)N(C)C1CCS(=O)(=O)C1 (stereo unspecified) | -1.23% |
| CCOC(=O)c1sc(NC(=O)CSc2n[nH]c(CC)n2)nc1C | -7.68% |
| O=C(Cn1cnc([N+](=O)[O-])n1)NCCc1ccccc1 | 21.8% |
| O=C(Nc1cccc([N+](=O)[O-])c1)Nc1ccc(Cl)cn1 | -0.05% |
| Cc1ccccc1NC(=O)CSC1=NCCN1 | -2.55% |
| CC(CC(=O)O)C(=O)c1ccc(Cl)c([N+](=O)[O-])c1 (stereo unspecified) | -1.01% |
| CCCNC(=S)N1CCC(NC(=O)C23CC4CC(CC(C4)C2)C3)CC1 | -3.43% |
| O=C(N/N=C1\CCSC1)c1cc(Cl)ccc1O | 3.97% |
| CC(=O)Nc1cccc(-c2nc3ccccc3s2)c1C | 17.8% |
| O=C(CSc1nc2[nH]ncc2c(=O)n1-c1ccccc1)N1CCCc2ccccc21 | 15.2% |
| Cc1ccnc2nc(C(=O)OCC(=O)N(CC(C)C)CC(C)C)nn12 | 4.48% |
| O=C(CCC(=O)N1CCN(S(=O)(=O)c2ccccc2)CC1)NC1CCCc2ccccc21 (stereo unspecified) | 1.14% |
| Cc1cccc(NC(=O)Nc2ccc3c(c2)OCO3)n1 | -1.54% |
| C=CCNC(=O)COC(=O)CNC(=O)c1cc(Cl)cc([N+](=O)[O-])c1 | 7.34% |
| COc1ccc2c(c1OC)C(=O)OC2c1c(O)nc(SC)n(-c2ccccc2)c1=O (stereo unspecified) | -6.91% |
| NS(=O)(=O)c1ccc(CNC(=O)c2ccc(Cl)cc2[N+](=O)[O-])cc1 | 52.1% (active) |
| c1ccc2[nH]c(NCCN3CCOCC3)nc2c1 | 0.2% |
| COC(=O)c1cc(S(=O)(=O)NC2CCN(Cc3ccccc3)CC2)cn1C | 79.3% (active) |
| Cc1ccc(F)cc1NC(=O)c1ccc2c(c1)OCO2 | -6.66% |

| SMILES | inhibition |
| --- | --- |
| CCCNC(=O)CN(Cc1ccccc1F)S(=O)(=O)c1ccc(C)cc1 | 100% (active) |
| COc1ccc(N(CC(=O)Nc2ccc(C)cc2C)S(=O)(=O)c2ccccc2[N+](=O)[O-])c(OC)c1 | 9.22% |
| O=C(c1ccncc1)N1CCN(c2ccc3ccccc3n2)CC1 | -1.56% |
| COC(=O)C1=C(Nc2ccc(OC)cc2)C=C(C)C(C(=O)OC)C1c1ccc(C)cc1 (stereo unspecified) | 24.6% |
| Oc1ccc(Br)cc1C=Nc1ccc2[nH]ncc2c1 | -4.98% |
| Cn1c(=O)c2cc(S(=O)(=O)NCCC(=O)Nc3ccc(F)cc3F)ccc2n(C)c1=O | 8.04% |
| Cc1cccc(Nc2nc3c(S(=O)(=O)c4ccccc4)nnn3c3ccccc23)c1C | 57.1% (active) |
| COC(=O)c1ccc(NC(=O)Nc2ccc(C)cc2)cc1 | 91.7% (active) |
| CCc1cc2cc(OC)ccc2nc1SCC(=O)Nc1cc(OC)c(OC)cc1C(=O)O | -7.93% |
| COC(=O)C1=C(C)N(C)C(C)=C(C(=O)OC)C1c1cccc(Br)c1 | 52.8% (active) |
| CC(Sc1nnnn1C1CCCCC1)C(=O)O (stereo unspecified) | -5.74% |
| Cc1ccc(COc2ccc(C(=O)NN)cc2)cc1 | -1.34% |
| Cc1cc(C)cc(NC(=O)N2CCCCCCC2)c1 | 9.55% |
| COc1ccc(Cc2nnc(N/N=C/c3ccccc3O)[nH]c2=O)cc1OC | 97.4% (active) |
| CSCCNCc1cn(-c2ccc(F)cc2F)nc1-c1ccccc1C | 15.5% |
| Cc1cc(NC(=O)CN2C(=O)NC(C)(CCc3ccccc3)C2=O)no1 (stereo unspecified) | 2.34% |
| COc1ccc(-n2nc(C(=O)Nc3cc(OC)c(OC)c(OC)c3)c3ccccc3c2=O)c(OC)c1 | 0.87% |
| O=[N+]([O-])c1ccccc1OCCCCN1CCCCC1 | 82.4% (active) |
| O=C(CCN1C(=O)C2C3C=CC(C3)C2C1=O)Nc1ccccc1F (stereo unspecified) | -3.49% |
| CC(=O)Nc1ccc(/C(C)=N/NC(=O)CN(c2ccccc2Br)S(C)(=O)=O)cc1 | 50.5% (active) |
| CNC(=O)/C(C#N)=C/c1c(F)cccc1Cl | 99.2% (active) |
| COC(=O)C1=C(C)Nc2ncnn2C1c1cccnc1 (stereo unspecified) | -4.12% |
| COc1ccc(OC)c(S(=O)(=O)Nc2cccc(-c3ccc4nncn4n3)c2)c1 | -2.67% |
| Cc1ccc(C(=O)N2CCCC(c3ccccc3)=N2)cc1 | 16.1% |
